Assay [1] concerns the target Calcium and integrin-binding protein 1 (Homo sapiens) (UniProt Q99828). The experiment in a line: Primary qHTS for Identification of Calcium Integrin Binding Protein 1 (CIB1) Competitor (AID 1508620).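 Further: GST tagged CIB1 binding a fluorescein labelled alphaIIb integrin peptide tracer; top concentration of the series differs between compounds; on the % scale 0 is the no-effect control and ±100 the full control effect.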 To be noted: CIB1-GST / FITC-alphaIIb peptide fluorescence polarization; series mostly up to 114 µM. In short, it runs like this:
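CIB1-GST (1 uM final) and compound incubated 15 min at room temperature before adding FITC-alphaIIb peptide tracer (100 nM final). Competition for binding read by fluorescence polarization (ex 480, em 540) after another 15 min at room temperature.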
On the technique in general: qHTS replaces the single test concentration by a dilution series.

Assay [2] can be described thus: AP1 Signaling Pathway (AID 357; active means well fitted curve in either direction with a large enough effect, not every such curve was filed as active; further: on the % scale 0 is the no-effect control and ±100 the full control effect). The note with it: ME-180 AP-1-bla reporter, EGF-induced, beta-lactamase ratio, 5 h; at 7.69 µM (top of the series) unless noted. In short, it runs like this: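 In this screen, ME-180 cells in Opti-MEM with 0.5% dialyzed FBS received EC50 EGF and compound titrations for 5 h. AP-1 reporter beta-lactamase was detected via CCF4 ratio, giving AC50 for positive and negative modulators.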

Assay [3] can be described thus: NFAT Signaling Pathway (AID 444; active means well fitted curve in either direction with a large enough effect, not every such curve was filed as active;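 further: carbachol stimulus at about its EC50 of 1 µM final; on the % scale 0 is the no-effect control and ±100 the full control effect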). To be noted: Jurkat NFAT-bla M1, carbachol, beta-lactamase ratio, 5 h; at 7.69 µM (top of the series) unless noted. In short, it runs like this: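 Read-out: CCF4 FRET ratio (460 nm/530 nm) after 1 h RT dye loading, used for %activity and AC50 from titration series. Cells: Jurkat NFAT-β-lactamase/M1 line, treated with compound plus 1 uM carbachol for 5 h, 37 °C.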

A short description of assay [4]: Stat Signaling Pathway (AID 446; active means well fitted curve in either direction with a large enough effect, not every such curve was filed as active;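 further: ME-180 cervical cancer cells given 40 pM IL-6 alongside compound; SIE-controlled beta-lactamase reporter measured as 460/530 nm FRET emission ratio; on the % scale 0 is the no-effect control and ±100 the full control effect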). The note with it: ME-180 SIE beta-lactamase reporter, IL-6 stimulated, 5 h; at 7.69 µM (top of the series) unless noted. In short, it runs like this:
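Reporter line: ME-180 cervical carcinoma, SIE-beta-lactamase. Treatment: compound with 40 pM IL-6, 5 hrs, 37 C, in low-serum OPTI-MEM with 10 mM HEPES pH 7.3. Detection: 460/530 nm fluorescence.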

Assay [5] addresses Ubiquitin carboxyl-terminal hydrolase 1 (Homo sapiens) (UniProt O94782). The experiment in a line: Inhibitors of USP1/UAF1: Pilot qHTS (AID 504865).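 Further: rhodamine fluorescence freed from ubiquitin-rhodamine substrate followed over time; top concentration of the series differs between compounds; on the % scale 0 is the no-effect control and ±100 the full control effect; nearly all actives have a fitted effect of over 35% in size.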 The note with it: purified USP1/UAF1, Ub-rhodamine cleavage fluorescence; series mostly up to 54.9 µM. The method in brief: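 USP1/UAF1 complex at 1 nM preincubated 15 min at room temperature with compound, then Ub-Rho substrate added at 150 nM final. Fluorescence (480/540 nm) read kinetically in 50 mM HEPES pH 7.8, 0.5 mM EDTA, 1 mM TCEP, 0.1 mg/ml BSA, 0.01% Tween-20.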

Assay [6] deals with Cytochrome P450 1A2 (Homo sapiens) (UniProt P05177). Kind of assay: p450-cyp1a2 (AID 410; calls by dose curve;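 further: -100% = full effect of reference inhibitor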). The note with it: recombinant CYP1A2, luciferin-ME demethylation, luminescence; series mostly up to 57 µM. In short, it runs like this:
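Inhibition was calculated relative to 57 uM furafylline (full inhibition). The reaction used human CYP1A2 at 20nM with Luciferin-ME at its Km, 100uM, driven by an NADPH-regenerating system for 60 min at room temperature.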

The target of assay [7] is 3',5'-cyclic-AMP phosphodiesterase 4B (Homo sapiens) (UniProt Q07343). The experiment in a line: qHTS Assay for Inhibitors of PDE-IV (AID 607; active means well fitted activation curve with a large enough effect in the main read-out, with a control signal flat, not every such curve was filed as active; further: % of control where 0% means no effect). To be noted: HEK293 ACTOne CNG channel cells, membrane potential fluorescence; series mostly up to 22.9 µM. The method in brief:
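Cell-based read-out of cAMP via a modified cyclic nucleotide-gated channel and membrane potential dye (535/590 nm) in HEK293 cells expressing PDE4 endogenously. Compounds tested up to 22.9 uM final; 100 uM RO 20-1724 reference.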

Assay [8] concerns the target Guanine nucleotide-binding protein G(i) subunit alpha-1 (Homo sapiens) (UniProt P63096). The experiment in a line: qHTS Assay for Inhibitors of RGS12 GoLoco Motif Activity (Green Fluorophore) (AID 879).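 Further: 0% = labeled peptide with Gαi1 and full inhibition = labeled peptide alone without protein; negative values mean loss of peptide binding seen as reduced polarization.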 The note with it: Galphai1/FITC-RGS12 GoLoco peptide, fluorescence polarization; series mostly up to 57.1 µM. In short, it runs like this: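 Fluorescence polarization assay: 50 nM Gαi1 with 10 nM FITC-labeled RGS12 GoLoco peptide in 10 mM Tris pH 7.5, 150 mM NaCl, 0.1 mM GDP, 0.05% NP40, 10 min at room temperature with compound.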

Assay [9] addresses Cytochrome P450 2D6 (Homo sapiens) (UniProt P10635). The experiment in a line: qHTS Assay for Inhibitors and Substrates of Cytochrome P450 2D6 (AID 891). Further: nearly all actives have a fitted effect of over 60% in size. Further: potency means the concentration at half of the fitted maximal effect. To be noted: recombinant CYP2D6, luciferin-ME EGE luminescence; series mostly up to 57.1 µM. The method in brief: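 Human CYP2D6 (5 nM) with 30 uM Luciferin-ME EGE (at Km) in 100 mM KPO4, compound preincubated 10 min, then NADPH regeneration system for 60 min at room temperature. Luciferin read by luminescence; normalized to 1.43 uM quinidine.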

Assay [10] deals with Cytochrome P450 2C19 (Homo sapiens) (UniProt P33261). The experiment in a line: qHTS Assay for Inhibitors and Substrates of Cytochrome P450 2C19 (AID 899). Further: nearly all actives have a fitted effect of over 60% in size. Further: potency means the concentration at half of the fitted maximal effect. To be noted: recombinant CYP2C19, luciferin-H EGE luminescence; series mostly up to 57.1 µM. In short, it runs like this: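 Reactions contain 5nM enzyme, 10uM Luciferin-H EGE (KM) and 50mM KPO4; compound preincubates 10 min at 37C, NADPH regeneration starts turnover for 60 min. Luminescence after detection reagent gives activity.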
Cytochrome P450 2C19 (Homo sapiens), sequence (P33261 whole entry, looked up): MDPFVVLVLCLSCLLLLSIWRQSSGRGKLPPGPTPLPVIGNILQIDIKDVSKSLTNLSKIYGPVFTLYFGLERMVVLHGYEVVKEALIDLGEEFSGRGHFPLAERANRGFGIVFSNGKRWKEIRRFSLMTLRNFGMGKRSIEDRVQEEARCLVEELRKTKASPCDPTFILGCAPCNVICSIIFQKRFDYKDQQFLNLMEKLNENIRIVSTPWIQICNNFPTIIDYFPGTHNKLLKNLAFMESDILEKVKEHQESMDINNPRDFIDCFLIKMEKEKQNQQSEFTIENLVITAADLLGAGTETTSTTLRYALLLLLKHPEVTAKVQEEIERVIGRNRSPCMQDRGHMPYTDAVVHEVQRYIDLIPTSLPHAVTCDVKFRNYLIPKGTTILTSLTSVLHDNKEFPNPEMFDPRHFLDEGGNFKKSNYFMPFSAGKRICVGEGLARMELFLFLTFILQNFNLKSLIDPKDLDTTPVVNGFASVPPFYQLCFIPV

Assay [11] is described as follows: qHTS Assay for Identification of Small Molecule Agonists for Thrombopoietin (TPO) Signaling Pathway (AID 917). Further: on the % scale 0 is the no-effect control and ±100 the full control effect. The note with it: TPO signaling pathway reporter cells, agonist qHTS, stimulated with TPO at its EC50; series mostly up to 38.5 µM. In short, it runs like this: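 Murine Ba/F3 cells expressing human TPO receptor and GPIIb-promoter luciferase, IL-3-starved overnight, given compound plus TPO at 26 pM (EC50). After 24 h at 37 C, 5% CO2, luminescence read.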

Assay [12] concerns the target Pyruvate kinase (Leishmania mexicana) (UniProt Q27686). Kind of assay: qHTS Validation Assay for Inhibitors of Leishmania Mexicana Pyruvate Kinase (AID 945).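 Further: 0% = DMSO only neutral control wells.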 To be noted: purified L. mexicana pyruvate kinase, enzyme activity, E451W mutant enzyme; series mostly up to 57.5 µM. The method in brief:
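Mutant LmPYK (E451W), 0.2 nM, plus 0.5 mM PEP and 0.1 mM ADP in 50 mM imidazole pH 7.2 containing 0.01% Tween 20 and 0.05% BSA. Incubated 1 h at room temperature; luminescence via PKLight, normalized to DMSO.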

Assay [13] addresses Pyruvate kinase PKM (Homo sapiens) (UniProt P14618). The experiment in a line: qHTS Assay for Activators of Human Muscle Pyruvate Kinase (AID 954; active means well fitted curve in the direction sought with a large enough effect, not every such curve was filed as active;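 further: 0% = uninhibited enzyme and -100% = no enzyme or full thiadiazolimine inhibition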). To be noted: purified human muscle pyruvate kinase, luciferase-coupled luminescence, 1 h; series mostly up to 57.5 µM. The method in brief:
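Human PKM2 activity is measured as ATP generation, detected by luciferase-coupled luminescence. The enzyme (0.1 nM) acts on 0.5 mM PEP and 0.1 mM ADP for 1 h at ambient temperature; data are normalized to uninhibited and full-inhibition wells.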

The target in assay [14] is Alpha-galactosidase A (Homo sapiens) (UniProt P06280). Kind of assay: Counterscreen for Glucocerebrosidase Inhibitors: qHTS Assay for Human alpha-Galactosidase at pH 4.5 (AID 992). Further: 0% is about no effect. The note with it: purified enzyme, fluorogenic substrate; series mostly up to 76.9 µM. The method in brief:
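Quantitative HTS: compounds tested from 0.7 nM up to 77 uM against 2 nM enzyme with 80 uM 4-MU alpha-D-galactopyranoside. The 20 min room-temperature reaction is stopped with 1M NaOH/1M glycine, pH 10.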

For assay [15], the target named is alpha-glucosidase (Oryza sativa, rice) (UniProt Q653V4). Kind of assay: Counterscreen for Glucocerebrosidase Inhibitors: qHTS Assay for Rice alpha-Glucosidase at pH 5.0 (AID 997).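 Further: 0% = full activity with enzyme and -100% = basal without enzyme.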 To be noted: rice alpha-glucosidase enzyme activity; series mostly up to 76.9 µM. In short, it runs like this:
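Rice alpha-glucosidase (4 nM final) with 400 uM 4-methylumbelliferyl-alpha-D-glucopyranoside in citrate buffer pH 5.0, 20 min at room temperature, stopped at pH 10; fluorescence 365/440 nm, compounds 0.7 nM–77 uM, AC50 from Hill fits.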

Assay [16] in a line: qHTS for differential inhibitors of proliferation of Plasmodium falciparum line 7G8 (AID 1815).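 Further: potency means the concentration at half of the fitted maximal effect; parasite growth measured after three days of incubation.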 The note with it: Plasmodium falciparum 7G8 proliferation inhibition; series mostly up to 28.7 µM.
Assay [17] is described as follows: qHTS for differential inhibitors of proliferation of Plasmodium falciparum line HB3 (AID 1886).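 Further: parasites grown with compound for 72 h before SYBR Green readout; plate controls were vehicle for no effect and reference inhibitor for full effect.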 To be noted: Potency: Plasmodium falciparum HB3 proliferation inhibition; series mostly up to 28.7 µM.
A short description of assay [18]: Validation screen for small molecules that induce DNA re-replication in SW480 colon adenocarcinoma cells (AID 504364). Further: 0% is about no effect. To be noted: DNA re-replication phenotype (high-content imaging); series mostly up to 46.1 µM. In short, it runs like this: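 Cells are treated 48 hr with test compound, stained 40 min with Hoechst at 37 C, and scanned for nuclear fluorescence; compounds inducing re-replication increase nuclei with elevated intensity.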

The target of assay [19] is Voltage-gated inwardly rectifying potassium channel KCNH2 (Homo sapiens) (UniProt Q12809). The experiment in a line: qHTS Assay for Small Molecule Inhibitors of the Human hERG Channel Activity (AID 588834).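 Further: top concentration of the series differs between compounds; on the % scale 0 is the no-effect control and ±100 the full control effect; lower thallium flux fluorescence means stronger hERG block; nearly all actives have a fitted effect of over 50% in size.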 To be noted: U2OS BacMam hERG, FluxOR thallium flux fluorescence; series mostly up to 46.1 µM. The method in brief: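 U2OS cells BacMam-transduced with hERG, 2000 cells/well, compound ~10 min at 37 °C before stimulation buffer. FluxOR thallium flux fluorescence read kinetically on FDSS; decrease indicates block; AC50 from Hill fits.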
Voltage-gated inwardly rectifying potassium channel KCNH2 (Homo sapiens), sequence (Q12809 whole entry, looked up): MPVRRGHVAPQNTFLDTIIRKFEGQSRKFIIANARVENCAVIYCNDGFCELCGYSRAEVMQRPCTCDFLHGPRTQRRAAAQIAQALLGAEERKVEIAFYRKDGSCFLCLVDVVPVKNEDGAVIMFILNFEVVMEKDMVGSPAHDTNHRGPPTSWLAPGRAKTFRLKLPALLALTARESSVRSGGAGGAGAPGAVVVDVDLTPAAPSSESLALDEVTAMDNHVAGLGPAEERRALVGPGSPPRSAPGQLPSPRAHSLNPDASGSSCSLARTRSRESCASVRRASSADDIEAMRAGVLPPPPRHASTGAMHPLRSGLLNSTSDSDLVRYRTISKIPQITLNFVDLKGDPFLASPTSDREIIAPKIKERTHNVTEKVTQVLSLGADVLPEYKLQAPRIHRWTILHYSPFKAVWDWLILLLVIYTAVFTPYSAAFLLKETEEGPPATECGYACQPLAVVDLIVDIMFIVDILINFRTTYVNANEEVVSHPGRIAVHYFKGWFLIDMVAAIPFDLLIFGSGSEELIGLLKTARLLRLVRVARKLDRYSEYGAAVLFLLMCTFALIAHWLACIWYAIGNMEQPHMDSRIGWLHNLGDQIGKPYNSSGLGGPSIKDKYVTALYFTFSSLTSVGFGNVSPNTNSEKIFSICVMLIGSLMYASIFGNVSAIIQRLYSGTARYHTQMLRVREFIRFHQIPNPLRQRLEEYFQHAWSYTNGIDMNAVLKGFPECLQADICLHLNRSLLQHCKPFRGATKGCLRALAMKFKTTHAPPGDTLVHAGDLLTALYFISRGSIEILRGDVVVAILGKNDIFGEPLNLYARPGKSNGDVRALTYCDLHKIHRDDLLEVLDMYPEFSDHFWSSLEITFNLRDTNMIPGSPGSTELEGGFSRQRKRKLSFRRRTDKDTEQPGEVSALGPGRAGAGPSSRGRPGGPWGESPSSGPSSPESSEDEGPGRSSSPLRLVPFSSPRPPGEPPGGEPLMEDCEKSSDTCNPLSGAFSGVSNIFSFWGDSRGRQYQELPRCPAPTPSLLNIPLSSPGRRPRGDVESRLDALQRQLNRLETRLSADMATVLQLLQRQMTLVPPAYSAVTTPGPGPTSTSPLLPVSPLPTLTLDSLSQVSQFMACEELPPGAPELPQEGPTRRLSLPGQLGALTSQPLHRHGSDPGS

The next assay deals with CP266. The experiment in a line: qHTS profiling for inhibitors of Plasmodium falciparum proliferation (AID 504749).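 Further: 0% = DMSO vehicle and full inhibition = artemisinin control; nearly all actives have a fitted effect of over 60% in size.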 The note with it: P. falciparum in erythrocytes, SYBR Green DNA, 72 h; series mostly up to 28.7 µM. In short, it runs like this:
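Three-day growth assay of blood-stage parasites in erythrocytes (0.3% parasitemia, 2.5% hematocrit) at 37 C, 5% CO2, quantified by SYBR Green DNA staining after overnight detergent lysis.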

These results are taken from PubChem BioAssay (NCATS).

Each structure is given as a SMILES string. “And” between values parts separate entries of the source, which are not always exact repeats. Equal entries are not always repeated. Inconclusive results are not listed. Where a structure was tested more than once in an assay, its records may differ in their call. The source made the active and inactive calls. Unless noted, the call rests on the fitted dose curve; in most records, active means well fitted curve in the direction sought with a large enough effect; inconclusive means small, poorly fitted or top-dose-only effect, or another doubt; inactive means no such curve, though single readings can be large; an effect the other way counts as inactive or inconclusive.

Cytochrome P450 2D6 (Homo sapiens), sequence (P10635 whole entry, looked up): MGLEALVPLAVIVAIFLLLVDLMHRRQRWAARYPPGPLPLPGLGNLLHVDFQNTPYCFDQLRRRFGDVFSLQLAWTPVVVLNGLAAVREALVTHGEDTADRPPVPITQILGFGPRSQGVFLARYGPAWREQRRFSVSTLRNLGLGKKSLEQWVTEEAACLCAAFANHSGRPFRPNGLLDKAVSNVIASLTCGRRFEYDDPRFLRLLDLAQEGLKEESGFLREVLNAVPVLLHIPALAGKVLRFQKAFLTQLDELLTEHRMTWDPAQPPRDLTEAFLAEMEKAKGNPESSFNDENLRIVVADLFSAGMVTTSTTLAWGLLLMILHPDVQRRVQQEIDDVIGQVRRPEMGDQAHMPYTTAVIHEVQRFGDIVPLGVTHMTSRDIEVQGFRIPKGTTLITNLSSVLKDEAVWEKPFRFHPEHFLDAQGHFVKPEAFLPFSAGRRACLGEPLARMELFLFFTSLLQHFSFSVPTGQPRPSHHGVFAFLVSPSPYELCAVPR
3',5'-cyclic-AMP phosphodiesterase 4B (Homo sapiens), sequence (Q07343 whole entry, looked up): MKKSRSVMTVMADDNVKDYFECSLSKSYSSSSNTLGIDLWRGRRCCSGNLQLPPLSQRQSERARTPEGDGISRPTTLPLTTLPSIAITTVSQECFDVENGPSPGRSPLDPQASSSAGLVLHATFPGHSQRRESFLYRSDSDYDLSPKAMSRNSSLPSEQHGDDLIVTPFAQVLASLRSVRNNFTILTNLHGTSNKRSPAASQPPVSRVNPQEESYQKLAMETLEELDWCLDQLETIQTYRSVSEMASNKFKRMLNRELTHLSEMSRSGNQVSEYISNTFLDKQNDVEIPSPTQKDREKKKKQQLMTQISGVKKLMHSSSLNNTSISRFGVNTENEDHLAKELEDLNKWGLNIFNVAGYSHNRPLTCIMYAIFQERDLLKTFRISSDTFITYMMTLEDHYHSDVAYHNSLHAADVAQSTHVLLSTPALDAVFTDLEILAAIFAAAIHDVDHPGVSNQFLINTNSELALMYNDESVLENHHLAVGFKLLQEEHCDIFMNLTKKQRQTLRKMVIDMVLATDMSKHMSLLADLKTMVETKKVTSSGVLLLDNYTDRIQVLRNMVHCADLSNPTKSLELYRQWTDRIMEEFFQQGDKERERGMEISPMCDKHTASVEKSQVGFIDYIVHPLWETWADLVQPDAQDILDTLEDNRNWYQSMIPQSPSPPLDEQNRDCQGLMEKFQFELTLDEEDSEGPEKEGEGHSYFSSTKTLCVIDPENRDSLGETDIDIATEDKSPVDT
Pyruvate kinase (Leishmania mexicana), sequence (Q27686 2-499 E452W): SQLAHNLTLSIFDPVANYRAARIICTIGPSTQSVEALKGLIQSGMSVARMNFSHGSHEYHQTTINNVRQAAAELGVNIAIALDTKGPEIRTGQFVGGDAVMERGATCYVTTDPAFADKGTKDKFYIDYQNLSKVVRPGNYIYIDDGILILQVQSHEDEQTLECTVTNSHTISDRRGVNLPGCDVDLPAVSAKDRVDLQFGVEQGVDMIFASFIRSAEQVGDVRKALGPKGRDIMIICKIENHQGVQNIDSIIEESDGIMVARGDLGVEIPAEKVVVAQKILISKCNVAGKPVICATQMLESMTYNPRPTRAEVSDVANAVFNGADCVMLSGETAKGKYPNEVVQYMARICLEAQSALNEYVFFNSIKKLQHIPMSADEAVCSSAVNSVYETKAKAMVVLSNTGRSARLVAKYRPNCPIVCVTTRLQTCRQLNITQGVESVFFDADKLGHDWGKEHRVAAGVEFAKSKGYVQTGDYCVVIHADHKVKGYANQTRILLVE
Guanine nucleotide-binding protein G(i) subunit alpha-1 (Homo sapiens), sequence (P63096 whole entry, looked up): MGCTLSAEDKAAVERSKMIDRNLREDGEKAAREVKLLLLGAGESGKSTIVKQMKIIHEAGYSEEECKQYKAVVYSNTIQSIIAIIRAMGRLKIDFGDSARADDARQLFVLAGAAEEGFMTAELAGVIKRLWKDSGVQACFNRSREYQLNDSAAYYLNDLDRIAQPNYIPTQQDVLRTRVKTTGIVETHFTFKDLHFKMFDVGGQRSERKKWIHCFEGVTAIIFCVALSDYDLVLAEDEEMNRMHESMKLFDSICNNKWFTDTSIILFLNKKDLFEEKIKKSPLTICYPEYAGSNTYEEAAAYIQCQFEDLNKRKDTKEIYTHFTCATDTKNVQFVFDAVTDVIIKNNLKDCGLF
Ubiquitin carboxyl-terminal hydrolase 1 (Homo sapiens), sequence (O94782 whole entry, looked up): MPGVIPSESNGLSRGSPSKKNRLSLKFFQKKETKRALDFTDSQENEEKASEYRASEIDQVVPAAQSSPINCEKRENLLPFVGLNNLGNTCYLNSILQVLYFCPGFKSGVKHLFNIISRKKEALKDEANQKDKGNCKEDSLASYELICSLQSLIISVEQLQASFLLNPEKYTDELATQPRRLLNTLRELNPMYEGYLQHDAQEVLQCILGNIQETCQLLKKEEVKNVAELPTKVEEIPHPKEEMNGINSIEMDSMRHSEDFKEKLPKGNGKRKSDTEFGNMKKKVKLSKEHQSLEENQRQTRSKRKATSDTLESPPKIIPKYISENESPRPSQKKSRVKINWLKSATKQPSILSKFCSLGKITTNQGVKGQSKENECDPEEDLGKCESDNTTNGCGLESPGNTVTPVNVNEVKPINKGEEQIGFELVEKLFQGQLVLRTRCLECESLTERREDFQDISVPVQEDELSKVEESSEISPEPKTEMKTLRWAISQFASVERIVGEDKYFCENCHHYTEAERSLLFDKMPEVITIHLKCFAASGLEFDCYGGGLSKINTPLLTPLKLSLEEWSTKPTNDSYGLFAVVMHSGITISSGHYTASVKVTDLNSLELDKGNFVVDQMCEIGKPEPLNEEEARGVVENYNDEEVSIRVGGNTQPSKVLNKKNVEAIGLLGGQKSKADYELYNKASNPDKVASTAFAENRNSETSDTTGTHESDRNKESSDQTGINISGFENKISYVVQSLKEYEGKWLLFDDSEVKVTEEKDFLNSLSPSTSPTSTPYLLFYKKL
Alpha-galactosidase A (Homo sapiens), sequence (P06280 whole entry, looked up): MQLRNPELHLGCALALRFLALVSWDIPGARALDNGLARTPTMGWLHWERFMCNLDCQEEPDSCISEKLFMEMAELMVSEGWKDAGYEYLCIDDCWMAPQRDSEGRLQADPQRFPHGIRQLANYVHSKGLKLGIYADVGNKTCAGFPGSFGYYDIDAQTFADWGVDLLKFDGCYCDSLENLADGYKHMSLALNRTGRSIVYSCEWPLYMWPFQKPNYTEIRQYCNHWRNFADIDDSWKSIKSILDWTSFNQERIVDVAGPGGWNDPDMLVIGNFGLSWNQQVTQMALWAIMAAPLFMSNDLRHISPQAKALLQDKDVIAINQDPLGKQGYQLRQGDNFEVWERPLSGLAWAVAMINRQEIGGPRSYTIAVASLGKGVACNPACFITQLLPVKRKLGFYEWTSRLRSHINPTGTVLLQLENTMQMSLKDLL

As to `O=C(/C=C\n1cnc(-c2cc(C(F)(F)F)cc(C(F)(F)F)c2)n1)NNc1cnccn1`, the Potency entry in assay [1] is “inactive”.

In the case of `C[C@@]12C(=O)OC(=O)[C@]1(C)[C@H]1CC[C@@H]2O1`, the activity change, negative = inhibition is -102% [at 17.2 µM] (active) in assay [2] and -99.7% [at 17.2 µM] (active) in assay [3]. Also, the activity, negative = inhibition in [4] was -85.9% [at 17.2 µM] (active). Moreover, in [5], the Potency entry was “inactive”.

As to `CN(CCOc1ccc(C[C@H](Nc2ccccc2C(=O)c2ccccc2)C(=O)O)cc1)c1ccccn1`, the Potency entry in [6], in [7], in assay [12], in [17] and in [19] was “inactive” throughout. The call in assay [8], in [11], in assay [13], in [14], in assay [15] and in [18] was inactive. For the same molecule, the Potency result in assay [9] is “inactive and 31.6 nM (active)”; in [10], “inactive and 3.98 µM (active)”; in assay [16], 8.91 µM (active).

As for `C=C1CCC2[C@](C)(CO)C(O)CC[C@]2(C)C1C/C=C1/C(=O)OCC1O` (stereo partly drawn), the Potency entry with CP266 was “inactive”.

For the molecule `C[C@H]1CC2[C@@H]3CCC4=CC(=O)C=C[C@]4(C)[C@@]3(F)[C@@H](O)C[C@]2(C)[C@@]1(O)C(=O)CO` (stereo partly drawn), the call in [18] was inactive. Moreover, the Potency entry in assay [19] was “inactive”.

On to `CC(/C=C1\SC(=S)N(CC(=O)O)C1=O)=C\c1ccccc1`, for which the Potency entry with CP266 was “inactive”.
